Sampled rows, rich in hits. Any-hit rate of the full collection: about 1.4%.
IDE cell inh: cellular human IDE inhibition; P14735; HEK cells, FAbetaB cleavage, fluorescence polarization; inhibition, % at 5.59 µM; hit rate 0.41% among 320,000; AID 434962;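 active = percent inhibition above the average of all tested compounds plus 3 SD, set per screening campaign, cut at about 16% in these data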;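 also: IDE supplied by intact live HEK cells; FP after avidin binding of uncleaved biotin substrate so inhibition keeps polarization high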
CRFR2-BP ag: CRF-BP/CRF-R2 complex agonism; activation, % at 13.2 µM; HEK293 CRF-R2/CRF-BP, calcium dye fluorescence (FLIPR); percent of saturating CRF peptide response; hit rate 0.46% among 350,000;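 active = activation of at least 50%, plus an integration ratio under a set limit after plate pattern correction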
HNF4A DNA FP: change in binding of human HNF4 alpha to DNA; activity change, % at 10 µM; AID 1224865; HNF4a-FITC DNA binding, fluorescence polarization, 1 h; P41235; hit rate 0.3% among 360,000; in the data active = activity change above about 30%, passing the limit was not always enough
Target sequence (P41235 whole entry, looked up): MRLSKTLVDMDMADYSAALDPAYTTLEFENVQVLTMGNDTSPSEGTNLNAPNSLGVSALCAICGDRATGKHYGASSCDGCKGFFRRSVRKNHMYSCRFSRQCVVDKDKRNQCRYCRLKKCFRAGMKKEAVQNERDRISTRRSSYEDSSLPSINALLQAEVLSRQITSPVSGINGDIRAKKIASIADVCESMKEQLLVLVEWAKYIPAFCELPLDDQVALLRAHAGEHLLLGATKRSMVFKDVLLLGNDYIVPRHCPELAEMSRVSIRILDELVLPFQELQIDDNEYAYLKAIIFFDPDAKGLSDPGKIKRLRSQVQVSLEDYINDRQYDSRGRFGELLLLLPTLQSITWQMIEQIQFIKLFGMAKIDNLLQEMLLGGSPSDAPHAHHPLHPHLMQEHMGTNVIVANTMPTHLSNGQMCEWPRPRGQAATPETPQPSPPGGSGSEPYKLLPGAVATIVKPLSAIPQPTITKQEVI
IDE act: activators of human insulin-degrading enzyme in cells; P14735; HEK cells, FAbeta-B cleavage, fluorescence polarization; 0% vehicle, 100% cell-free pure enzyme wells; activation, % at 5.96 µM; hit rate 0.073% among 340,000; AID 493087;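 active = activation above the mean of all tested compounds plus 3 SD, set per screening campaign, cut at about 17% in these data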
TPT1 inhibitor: inhibitors of Candida albicans tRNA 2'-phosphotransferase TPT1; recombinant caTPT1, FP RNA substrate dephosphorylation; inhibition, % at 5 µM; hit rate 0.81% among 300,000; AID 1962;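 active = inhibition above the mean of all tested compounds plus 3 SD, set per screening campaign, cut at about 24% in these data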
Of the large screens only hits and unclear results are named; the others gave an inactive call.

CCOC(=O)COc1cc(N)c(Cl)cc1Cl	none
O=C(COC(=O)Cc1ccc(Br)cc1)NC1CCCC1	none (no result: TPT1 inhibitor)
CC1(C)OCC(CNC(=O)c2[nH]c(C(F)(F)F)nc2-c2ccccc2)O1 (configuration not stated)	none (no result: IDE cell inh, CRFR2-BP ag, IDE act, TPT1 inhibitor)
COc1ccc(OC)c(/C=c2\sc3nc(-c4cccs4)nn3c2=O)c1	CRFR2-BP ag 175
O=C(C1=C(O)C(=O)N(c2nccs2)C1c1ccccc1)c1cc2ccccc2o1 (configuration not stated)	CRFR2-BP ag 168
COc1ccccc1NC(=O)Cn1ccn(-c2cccc3ccccc23)c(=O)c1=O	none
COc1ccc(Cn2c(SCc3ccccc3C)nc3cc(OC)c(OC)cc3c2=N)cc1	IDE act 22 (no result: CRFR2-BP ag)
COC(=O)C1=NN(C(=O)c2ccccc2)C(O)(c2ccc([N+](=O)[O-])cc2)C1 (configuration not stated)	none (no result: IDE cell inh, TPT1 inhibitor)
Cc1cc(=O)oc2c(C)c(OCC(=O)N3CCC(C(=O)O)CC3)ccc12	none
CCOC(=O)N1CCN(C(=O)c2c[nH]c3ccc(S(=O)(=O)N(C)c4cccc(C)c4)cc3c2=O)CC1	CRFR2-BP ag 82
CC(=O)c1ccc(NC(=O)Nc2cccc(Cl)c2)cc1	CRFR2-BP ag 53
COc1ccc(C2=CC(c3ccc(OC)c(OC)c3)n3nnnc3N2)c(OC)c1 (configuration not stated)	CRFR2-BP ag 88
CC1=NN(c2ccccc2)C(=O)/C1=C\c1cn(-c2ccccc2)nc1C	none
CCCOc1c(Br)cc(C(=O)OCC(=O)NC2CC2)cc1OC	none
Cc1csc(NC(=O)Cc2ccccc2[N+](=O)[O-])n1	CRFR2-BP ag 208
CCOc1ccc(S(=O)(=O)N2CCN(C(=O)c3cc4ccccc4o3)CC2)cc1	none (no result: TPT1 inhibitor)
O=C1C2C3C=CC(C3)C2C(=O)N1c1ccc2ccccc2n1 (configuration not stated)	none
Cc1ccc(C(=O)NCCNC(=O)c2ccc(F)cc2)cn1	CRFR2-BP ag 80
COc1ccccc1NC(=O)Nc1nnc([C@H]2C[C@H](O)[C@@H](CO)O2)s1	none (no result: IDE cell inh, CRFR2-BP ag, IDE act, TPT1 inhibitor)
Cc1ccc(S(=O)(=O)/N=C2/NC(=O)/C(=C\c3cc(Br)cc(Br)c3O)S2)cc1	CRFR2-BP ag 77, HNF4A DNA FP 80 (no result: IDE cell inh, TPT1 inhibitor)
COc1ccccc1C(=O)NC(=O)CSc1nnc(C)s1	none
CC(C)[C@H](NC(=O)OCc1ccccc1)C(=O)OCc1cc(=O)oc2cc(O)ccc12	none
CCOC(=O)CC1C(=O)NCCN1c1nc2ccc(C)cn2c(=O)c1/C=C1\SC(=S)N(C(C)CC)C1=O (configuration not stated)	IDE cell inh 43, TPT1 inhibitor 137 (no result: CRFR2-BP ag, HNF4A DNA FP, IDE act)
CCOc1ccc(NC(=O)COc2cccc3cccnc23)cc1S(=O)(=O)N1CCCC1	none (no result: IDE cell inh, IDE act, TPT1 inhibitor)
COC(=O)C1=NN(C(=O)c2ccccc2)C(C)(O)C1 (configuration not stated)	none
Cc1ccc(-n2cc(C(=O)c3ccc(N4CCN(C)CC4)cc3)nn2)cc1Cl	HNF4A DNA FP 105
Nc1nc(CN2CCC(Cc3ccccc3)CC2)nc(Nc2ccccc2)n1	HNF4A DNA FP 54
CCN1CCN(c2ccc(S(=O)(=O)N3CCCCC3)cc2NC(=O)c2ccc([N+](=O)[O-])s2)CC1	none
C#CCOCCOCCOCCNc1nc(N2CCN(C(=O)CCCCCCCCCCNC(=O)[C@H](CCCCN)n3cc(C)nn3)CC2)nc(N2CCN(C(=O)CCCCCCCCCCNC(=O)[C@@H]([C@H](C)O)n3cc(C)nn3)CC2)n1	IDE act 21
COC(=O)C1=NN(C(=O)c2ccc(Br)cc2)C(O)(C(C)(C)C)C1 (configuration not stated)	CRFR2-BP ag 52 (no result: IDE cell inh, TPT1 inhibitor)
COC(=O)c1cc(NC(=O)c2cccc(C(F)(F)F)c2)c(=O)oc1C	none
O=C(CNC(=O)c1ccccc1)OC(C(=O)c1ccccc1)c1ccccc1 (configuration not stated)	none
COc1ccc(C(=O)N/N=C/c2cc3ccccc3[nH]c2=O)cc1	IDE act 30
NC(=O)c1cc2ccc(O)cc2oc1=NCc1ccccc1	CRFR2-BP ag 319
O=C1C2C3C=CC(C3)C2C(=O)N1c1cccc(N2C(=O)C3C4C=CC(C4)C3C2=O)n1 (configuration not stated)	CRFR2-BP ag 73
CC(=O)c1c(O)c(C)c(O)c2c1OC1=CC(=O)/C(=C(/C)N)C(=O)C12C (configuration not stated)	none (no result: IDE cell inh, IDE act, TPT1 inhibitor)
Cc1ccccc1-n1c(SCc2c(C)noc2C)nnc1-c1cccnc1	none
